Counter-ions that a name gives are not always drawn.
tested on: MDA-MB-468; assay: phospho-S6 immunofluorescence (DAPI-normalised), per-plate z-score; higher = higher phospho-S6 signal (less pathway suppression); details: co-treatment: vehicle; 24 h
Experimental: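 GPCR-targeted compound library (MedChemExpress HY-L006) tested on MDA-MB-468 PTEN-null TNBC cells in 384-well plates at 0.1, 1 or 10 uM, combined with vehicle, GDC0941 450 nM or lapatinib 1 uM, for 24 h. Phospho-S6 (S240/244) immunofluorescence normalised to DAPI and expressed as a per-plate z-score; values are the mean of biological triplicates.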

SMILES	phospho-S6 immunofluorescence (z-score)
Cc1ccc(/C(=C\CN2CCCC2)c2cccc(/C=C/C(=O)O)n2)cc1 [Acrivastine] (compound 10 µM)	0.62
CCCCC[C@H](O)/C=C/[C@@H]1[C@@H](C/C=C\CCCC(=O)O)[C@@H](O)C[C@H]1O [Dinoprost (tromethamine salt)] (compound 10 µM)	0.98
NCCc1ccc(O)c(O)c1 [Dopamine (hydrochloride)] (compound 10 µM)	0.15
C[C@]12CCC(=O)C=C1CC[C@@H]1[C@@H]2CC[C@@]2(C)[C@H]1CC[C@]2(O)C(=O)CO [Cortodoxone] (compound 10 µM)	-0.43
COc1cc2nc(C3CC3)nc(N3CCN(c4ccccc4OC)CC3)c2cc1OC (compound 10 µM)	0.05
CCNC(=O)[C@H]1O[C@@H](n2cnc3c(N)nc(NCCc4ccc(CCC(=O)O)cc4)nc32)[C@H](O)[C@@H]1O (compound 10 µM)	-0.14
O=C(O)CCc1ccc(NCc2cccc(Oc3ccccc3)c2)cc1 (compound 10 µM)	1.24
CN(C)CCCN1c2ccccc2Sc2ccccc21 [Promazine (hydrochloride)] (compound 10 µM)	0.4
CN(C)CCC(c1ccc(Cl)cc1)c1ccccn1 (configuration not stated) [Chlorpheniramine (maleate)] (compound 10 µM)	-8.97
O=C(O[C@@H]1C[C@@H]2C[C@H]3C[C@H](C1)N2CC3=O)c1c[nH]c2ccccc12 [Dolasetron] (compound 10 µM)	-0.46
OCc1ccc(-c2nn(Cc3ccccc3)c3ccccc23)o1 [Lificiguat] (compound 10 µM)	0.54
CC(C)N(CCCCOCC(=O)O)c1cnc(-c2ccccc2)c(-c2ccccc2)n1 (compound 10 µM)	0.56
Cc1ccc(Sc2ccccc2N2CCNCC2)c(C)c1 [Vortioxetine] (compound 10 µM)	-6.93
C[C@H](Cc1cc2c(c(C(N)=O)c1)N(CCCO)CC2)NCCOc1ccccc1OCC(F)(F)F [Silodosin] (compound 10 µM)	0.57
COCCCN1CCC(NC(=O)c2cc(Cl)c(N)c3c2OCC3)CC1 [Prucalopride (succinate)] (compound 10 µM)	-1.84
C=CCc1ccccc1OCC(O)CNC(C)C (configuration not stated) [Alprenolol (hydrochloride)] (compound 10 µM)	1.12
O=C(CCCN1CC=C(n2c(=O)[nH]c3ccccc32)CC1)c1ccc(F)cc1 [Droperidol] (compound 10 µM)	0.18
N=C(N)NCCC[C@@H](NC(=O)[C@@H]1CCCN1C(=O)[C@@H]1CSSCCC(=O)N[C@@H](Cc2ccc(O)cc2)C(=O)N[C@@H](Cc2ccccc2)C(=O)N[C@@H](CCC(N)=O)C(=O)N[C@@H](CC(N)=O)C(=O)N1)C(=O)NCC(N)=O [Desmopressin (Acetate)] (compound 10 µM)	-0.41
O=C(c1ccc(OCCCc2c[nH]cn2)cc1)C1CC1 [Ciproxifan (maleate)] (compound 10 µM)	0.21
CC(C)(Cc1ccc2ccccc2c1)NC[C@@H](O)COc1cccc(Cl)c1C#N [NPS-2143 (hydrochloride)] (compound 10 µM)	-9.7
CC(=O)Oc1cc2c(s1)CCN(C(C(=O)C1CC1)c1ccccc1F)C2 (configuration not stated) [Prasugrel] (compound 10 µM)	-0.48
COCCCN1CCC(NC(=O)c2cc(Cl)c(N)c3c2OCC3)CC1 [Prucalopride] (compound 10 µM)	0.17
CCOc1ccccc1OCCN[C@H](C)Cc1ccc(OC)c(S(N)(=O)=O)c1 [Tamsulosin] (compound 10 µM)	-0.53
C#CCOc1ccc2c(c1)c(-c1ccc(C(C)C)cc1)nc(=O)n2C(C)C [Calcium-Sensing Receptor Antagonists I] (compound 10 µM)	-4.18
O=C1O[C@]2(CC[C@H](C(=O)Nc3ccn(-c4ccccc4F)n3)CC2)c2cnccc21 (compound 10 µM)	0.3
CN1CCN2c3ncccc3Cc3ccccc3C2C1 (configuration not stated) [Mirtazapine] (compound 10 µM)	-0.48
CC1CCN(CC[C@H]2CCCN2S(=O)(=O)c2cccc(O)c2)CC1 (compound 10 µM)	0.48

Source: the supplement of paper PMC7411640
